Laboratory results from the supplement of paper PMC4894684.
Counter-ions that a name gives are not always drawn. ± gives the standard deviation of the averaged measurements.

These compounds were tested on Toxoplasma gondii RH (in HFF) (assay: parasite growth relative to the screen mean (all compounds = 100%); higher = less inhibition of parasite growth). Conditions: 5 µM; 72 h; oxygen 21 %.
Outline: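 Confluent human foreskin fibroblasts in 96-well plates received library compounds by pin transfer at 5 µM final, taken from 10 mM DMSO stocks. Within 2 h the cells were infected with RH β-Gal–GFP Toxoplasma at MOI 1:5 and cultured 72 h at 21% O2. A CPRG β-Gal assay read against in-plate standard curves gave parasite number, and growth is stated relative to the screen mean, where all compounds = 100%, averaged across two screens.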
`O=C(O)C1=CCCN(CCON=C(c2ccccc2)c2ccccc2)C1` showed a parasite growth of 159 ± 9.8%. Compound `CN(CCc1ccc(Cl)c(Cl)c1)CC(O)COc1ccc(NS(C)(=O)=O)cc1` (centres undefined) has a parasite growth of 58.1 ± 4.3%. For `COc1cc(CNC(=O)CCCC/C=C/C(C)C)ccc1O` [(E)-Capsaicin], the parasite growth was 135 ± 14%. Work on `Cc1cc(F)c(Nc2ncnc3cc(OCc4ccccc4)ccc23)cc1O` yielded a parasite growth of 11.2 ± 13%. For `N[C@H](C(=O)O)c1cc(O)cc(O)c1`, the parasite growth was 119 ± 4.9%. Compound `Nc1nccc(-c2ccc3noc(-c4ccc(Cl)cc4)c3c2)n1` [PIM 1 Inhibitor 2] has a parasite growth of 69.9 ± 15%. `Cc1cccc(C(=O)NCN2CCN(c3ccccc3C#N)CC2)c1` was tested, and the parasite growth was 133 ± 7.4%. In the case of `Cc1cc2nc3c(=O)[nH]c(=O)nc-3n(C)c2cc1C=O`, the parasite growth is reported as 22.6 ± 1.9%. For `Oc1ccc(-c2c(-c3ccccc3)nn3c(C(F)(F)F)cc(C(F)(F)F)nc23)cc1`, the parasite growth was 170 ± 8.6%. In the case of `CC[C@H](NC(=O)c1c(C)c(-c2ccccc2)nc2ccccc12)c1ccccc1`, the parasite growth is reported as 98.6 ± 3.1%. In the case of `Cc1cccc(Nc2cc(Cl)nc(SCC(=O)O)n2)c1C`, the parasite growth is reported as 108.5 ± 0.57%. In the case of `Nc1ncnc2c1ncn2[C@@H]1O[C@H](CO)C[C@H]1O` [Cordycepin], the parasite growth is reported as 122 ± 20%. Compound `COc1ccc2cc([C@H](C)C(=O)O)ccc2c1` [Naproxen sodium] has a parasite growth of 89.9 ± 13%. With `O=C1CCC(N2C(=O)c3ccccc3C2=O)C(=O)N1` (centres undefined) [Thalidomide] the parasite growth was 151 ± 46%. `CC(=N)NCc1cccc(CN)c1` [1400W dihydrochloride] was tested, and the parasite growth was 74 ± 48%. In the case of `C[C@@H](N)[C@H]1CC[C@H](C(=O)Nc2ccncc2)CC1`, the parasite growth is reported as 92.3 ± 21%. In the case of `CCN(CC)CCOCCOC(=O)C1(c2ccccc2)CCCC1` [Carbetapentane citrate], the parasite growth is reported as 137 ± 18%. `NC1CCN(c2cccc(Cl)n2)CC1` gave a parasite growth of 141 ± 23%. Compound `OC1CCC(Nc2nc(-c3ccccc3)nc3[nH]ccc23)CC1` (centres undefined) has a parasite growth of 116 ± 3%. Compound `O=C(O)c1ccc(-c2c[nH]c3ncc(-c4ccccc4)cc23)cc1C1CCCC1` has a parasite growth of 46.2 ± 9.6%. With `CCCCCCCCCCCCCCCCn1cc[n+](Cc2ccccc2)c1C` the parasite growth was < 0%. With `COc1ccc2[nH]c(-c3ccccc3)c(CCNC(C)=O)c2c1` [2-Phenylmelatonin] the parasite growth was 149 ± 20%. `N#Cc1ccccc1OCC(O)CNCCNC(=O)Nc1ccccc1` (centres undefined) was tested, and the parasite growth was 137 ± 18%. In the case of `CCc1ccc(OCc2ccccc2C(=O)Nc2ccc3nc(C)cc(N)c3c2)cc1`, the parasite growth is reported as < 0%. In the case of `CCCCOC(=O)c1cc2c(cn1)[nH]c1ccccc12`, the parasite growth is reported as 150 ± 37%. In the case of `OC(CN1CCN(c2cccc(Cl)c2)CC1)C(c1ccccc1)c1ccccc1` (centres undefined), the parasite growth is reported as 147 ± 28%. `N#C/C(=C\c1ccc(O)c(O)c1)C(=O)Nc1ccccc1` gave a parasite growth of 141 ± 23%. Work on `CC(C)NCC(O)COc1cccc2[nH]ccc12` (centres undefined) [Pindolol] yielded a parasite growth of 148 ± 24%. `Cn1cnnc1Sc1c([N+](=O)[O-])ncn1C` showed a parasite growth of 131 ± 11%. For `CCc1cc(C(C)=O)c(O)cc1OCCCCCC(C)(C)c1nn[nH]n1`, the parasite growth was 111 ± 4.1%. `O=c1nc2ccccc2c2n1CC(CN1CCN(c3ccccc3)CC1)N2` (centres undefined) showed a parasite growth of 120 ± 2.4%. Compound `CC(C)(C)NC[C@H](O)COc1nsnc1N1CCOCC1` [(S)-Timolol maleate] has a parasite growth of 119 ± 1.7%. `CC1c2ccccc2CN1CC1=NCCN1` (centres undefined) showed a parasite growth of 131 ± 4.2%. Work on `CN(C)CCCN1c2ccccc2CCc2ccc(Cl)cc21` [Clomipramine hydrochloride] yielded a parasite growth of 38.4 ± 2.9%. For `CN1CCC[C@@H]1Cc1c[nH]c2ccc(CCS(=O)(=O)c3ccccc3)cc12` [Eletriptan hydrobromide], the parasite growth was 126 ± 18%. Compound `CC(C)(Oc1ccc(Cl)cc1)C(=O)O` [Clofibric acid] has a parasite growth of 127 ± 43%. `CC1=C(/C=C/C(=C/C=C/C(C)=C/C(=O)O)c2ccc(C)cc2)C(C)(C)CCC1` gave a parasite growth of 94.1 ± 23%. With `Nc1nc2c(ncn2COCCO)c(=O)[nH]1` [Acyclovir] the parasite growth was 124 ± 28%. Work on `COc1cc2nc(N3CCN(C(=O)c4ccco4)CC3)nc(N)c2cc1OC` [Prazosin hydrochloride] yielded a parasite growth of 73.4 ± 17%.
